Assay outcomes (PubChem)
FBW7 activator: human FBW7 E3 ligase activation, primary screen; Q969H0; AlphaScreen FBW7–phospho-cyclin E peptide binding, activator screen; normalized activity (activation), % at 26.1 µM; 0.13% of 650,000 active; AID 1259310; in the data active = normalized activity above about 1.9%;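 note: purified mutant Fbw7 with reduced substrate affinity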
MITF inh: blocks human microphthalmia-associated transcription factor; AlphaScreen MITF homodimerization, bead proximity signal; inhibition, % at 2.6 µM; 0.91% of 650,000 active; in the data active = inhibition above about 50%;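 note: 0% = vehicle wells with protein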
Target sequence (O75030 whole entry, looked up): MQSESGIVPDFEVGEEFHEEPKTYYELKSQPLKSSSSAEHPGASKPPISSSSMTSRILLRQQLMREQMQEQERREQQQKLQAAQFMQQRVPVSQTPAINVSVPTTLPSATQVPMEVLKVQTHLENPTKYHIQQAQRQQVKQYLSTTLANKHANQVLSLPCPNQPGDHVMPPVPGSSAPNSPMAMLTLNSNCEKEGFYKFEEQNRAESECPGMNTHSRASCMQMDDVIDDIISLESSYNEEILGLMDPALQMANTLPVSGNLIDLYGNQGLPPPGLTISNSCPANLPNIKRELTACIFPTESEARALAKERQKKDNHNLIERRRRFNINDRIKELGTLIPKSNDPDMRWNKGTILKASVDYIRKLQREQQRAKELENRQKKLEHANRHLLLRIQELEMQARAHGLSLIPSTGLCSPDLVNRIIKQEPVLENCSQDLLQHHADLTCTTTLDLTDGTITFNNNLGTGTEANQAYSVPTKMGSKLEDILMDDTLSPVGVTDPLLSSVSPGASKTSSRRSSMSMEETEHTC
GPR151 ag: activators of human GPR151 | PathHunter beta-arrestin GPR151 cells, luminescence | Q8TDV0 | 1% of 650,000 active | activation, % at 11.2 µM; in the data active = activation above about 4.9%;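 note: 0% = median of compound wells and 100% = cells with positive control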
TEAD-YAP block: TEAD-YAP interaction inhibition. HEK-TIYL cells, TEAD-Gal4/YAP UAS-luciferase luminescence. AID 1259422. 1.4% of 640,000 active. inhibition, % at 9.12 µM; in the data active = inhibition above about 32%;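 note: 0% = median of test compound wells and 100% = reference inhibitor wells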
GPR151 conf act: human GPR151 activation, confirmation screen; shares compounds with GPR151 ag; GPR151 PathHunter beta-arrestin cells, luminescence, 90 min; % of EA-reagent control over plate median; activation, % at 11.2 µM; 6,700 tested, under 10 active;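 active = mean percent activation across replicates above the confirmation screen cutoff of 4.91%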
GPR119 counter: activates human GPR119 in a GPR151 counter-screen. 0.3% of 6,700 active. AID 1508611. activation, % at 11.2 µM. GPR119 PathHunter beta-arrestin cells, luminescence, 90 min; 0 = compound-well median, 100 = enzyme-acceptor control. shares compounds with GPR151 ag;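 active = mean percent activation in the counterscreen above 29.09%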;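 note: counterscreen on off-target GPR119 to flag nonselective hits from the GPR151 activator screen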
An asterisk follows results filed as active. A selection: hits, their analogues and other compounds. The true share with any hit is near 3.5%.

Results for CN1CCN(Cc2ccc(C#CCCO)cc2)CC1CCO (stereo not drawn) ?
FBW7 activator: 0; MITF inh: -10; GPR151 ag: 5.0*; TEAD-YAP block: 0; GPR151 conf act: 0; GPR119 counter: 0

How did CCNc1nc(NCCc2ccc(O)cc2)c2ncn(CCN3CCCC3=O)c2n1 do in these assays?
FBW7 activator: 0; MITF inh: -13; GPR151 ag: 0; TEAD-YAP block: 3

Results for CCOC(=O)c1c(NC(=O)CN(C)C)sc2c1CC(C)(C)NC2(C)C ?
FBW7 activator: 0; MITF inh: 40; GPR151 ag: 2; TEAD-YAP block: 10

Results for COc1ccc2cc(CCNC(=O)/C=C\c3ccc4c(c3)OCO4)c(=O)[nH]c2c1 ?
FBW7 activator: 0; MITF inh: 7; GPR151 ag: 12*; TEAD-YAP block: 8; GPR151 conf act: 0; GPR119 counter: 2

Results for O=C(Cc1csc(-n2cccc2)n1)N1CCN(c2ccccn2)CC1 ?
FBW7 activator: 0; MITF inh: 3; GPR151 ag: 5.5*; TEAD-YAP block: 7; GPR151 conf act: 2; GPR119 counter: 0

How did CC(=O)Nc1ccc(NC(=O)C2CC(=O)N(c3ccc(Br)cc3)C2)cc1 (stereo not drawn) do in these assays?
FBW7 activator: 0; MITF inh: 3; GPR151 ag: 8.5*; TEAD-YAP block: -4; GPR151 conf act: -1; GPR119 counter: -15

Results for COc1cccc(C(=O)OCc2cccc([N+](=O)[O-])c2)c1 ?
FBW7 activator: 1; MITF inh: 10; GPR151 ag: 6.9*; TEAD-YAP block: -8; GPR151 conf act: 1; GPR119 counter: -2

What do the screens show for `COc1cccc(-c2noc(C3CCCN(C(=O)Nc4ccc(C(F)(F)F)cc4)C3)n2)c1` (stereo not drawn)?
FBW7 activator: 0; MITF inh: 4; GPR151 ag: 0; TEAD-YAP block: -23

How did CN1CCN(CCCN2c3ccccc3Sc3ccc(S(=O)(=O)N(C)C)cc32)CC1 do in these assays?
FBW7 activator: 0; MITF inh: -5; GPR151 ag: 5.4*; GPR151 conf act: -1; GPR119 counter: -7

How did CCOC(=O)c1cc2c(ccn2C)n1Cc1ccc(C#N)cc1 do in these assays?
FBW7 activator: -1; MITF inh: -7; GPR151 ag: 1; TEAD-YAP block: -2

How did O=C(Nc1cccc(-c2ccc(F)cc2)c1)C1CCCN(C(=O)c2cscn2)C1 (stereo not drawn) do in these assays?
FBW7 activator: 0; MITF inh: 9; GPR151 ag: 17*; TEAD-YAP block: 7; GPR151 conf act: 0; GPR119 counter: -1

How did COCCCN(C(=S)Nc1cccc(Cl)c1)C(C)c1ccncc1 (stereo not drawn) do in these assays?
FBW7 activator: 0; MITF inh: -5; GPR151 ag: 5.9*; TEAD-YAP block: -5; GPR151 conf act: -1; GPR119 counter: 5

How did Fc1ccc(-c2[nH]ncc2CCN2CCOCC2)cc1 do in these assays?
FBW7 activator: 0; MITF inh: 0; GPR151 ag: 9.9*; TEAD-YAP block: 10; GPR151 conf act: 1; GPR119 counter: 6

How did CC(C)Cc1cc(C(=O)Nc2cccc(Cl)c2)no1 do in these assays?
FBW7 activator: 0; MITF inh: -24; GPR151 ag: 0; TEAD-YAP block: -48

Results for CCOC(=O)COc1cc(C)cc2oc(=O)c(C)c(C)c12 ?
FBW7 activator: 0; MITF inh: -8; GPR151 ag: 0; TEAD-YAP block: 5

Results for O=C(CSc1nc2ccc(Nc3nc(N4CCOCC4)nc(N4CCOCC4)n3)cc2s1)NC1CC1 ?
FBW7 activator: 0; MITF inh: -1; GPR151 ag: 9.3*; TEAD-YAP block: 0; GPR151 conf act: 1; GPR119 counter: 12

Results for Cc1sc(NC(=O)CN(Cc2ccc(F)cc2)C(=O)c2ccccc2)c(C(N)=O)c1C ?
FBW7 activator: 0; MITF inh: -26; GPR151 ag: -1; TEAD-YAP block: 19

What do the screens show for `O=C(Cc1ccccn1)N1CCc2c([nH]c3ccccc23)C1c1ccccn1` (stereo not drawn)?
FBW7 activator: 0; MITF inh: -6; GPR151 ag: 2; TEAD-YAP block: 7

Results for O=C(CCCc1ccccc1)Nc1ccc(Br)cc1C(=O)O ?
FBW7 activator: 0; MITF inh: 9; GPR151 ag: 5.9*; TEAD-YAP block: 1; GPR151 conf act: 0; GPR119 counter: -7

What do the screens show for `O=c1[nH]cnc2c1[nH]c1ccccc12`?
FBW7 activator: 0; MITF inh: 9; GPR151 ag: 8.7*; TEAD-YAP block: 19; GPR151 conf act: -1; GPR119 counter: 7

What do the screens show for `Cc1cccc(-n2ncc3c(Nc4ccccc4)ncnc32)c1`?
FBW7 activator: 0; MITF inh: 10; GPR151 ag: 5; TEAD-YAP block: -43

How did CCCN1CC=C2C(C#N)=C(N)C(C#N)(C#N)C(c3cccc(Br)c3)C2C1 (stereo not drawn) do in these assays?
FBW7 activator: 0; MITF inh: 6; GPR151 ag: 2; TEAD-YAP block: 13

How did O=C1/C(=C\c2ccco2)N2CCC1CC2 do in these assays?
FBW7 activator: 0; MITF inh: 20; GPR151 ag: 1; TEAD-YAP block: -1

Results for CCOc1ccccc1C(=O)N/N=C/c1cccc(OC)c1O ?
FBW7 activator: 0; MITF inh: 13; GPR151 ag: -2; TEAD-YAP block: -2

Results for CCNc1nc(NCC)n2c(SCC(=O)OCC)nnc2n1 ?
FBW7 activator: 0; MITF inh: -1; GPR151 ag: 26*; TEAD-YAP block: 11; GPR151 conf act: 2; GPR119 counter: 11

Results for O=C(NCc1ccc2c(c1)OCO2)c1cc(-c2ccccc2Cl)nc2ccccc12 ?
FBW7 activator: 0; MITF inh: 7; GPR151 ag: 0; TEAD-YAP block: 19

What do the screens show for `O=C(c1ccc(CS(=O)(=O)Cc2ccc(F)cc2)o1)N1CCCCC1`?
FBW7 activator: 0; MITF inh: 7; GPR151 ag: 5.3*; TEAD-YAP block: -3; GPR151 conf act: 0; GPR119 counter: -8

What do the screens show for `COc1cc(/C=C2/C(=O)Nc3ccccc32)cc(OC)c1O`?
FBW7 activator: 0; MITF inh: 1; GPR151 ag: 1; TEAD-YAP block: -11

How did COc1ccc(OC)c(CNS(=O)(=O)c2ccc3c(c2)oc(=O)n3C)c1 do in these assays?
FBW7 activator: 0; MITF inh: 2; GPR151 ag: -1; TEAD-YAP block: 20

How did CCOC(=O)Cn1c(=NC(=O)c2cc(=O)c3ccccc3o2)sc2cc(OC)ccc21 do in these assays?
FBW7 activator: 0; MITF inh: 8; GPR151 ag: 1; TEAD-YAP block: -7

How did N#CC1=C(NC(=O)c2ccc([N+](=O)[O-])cc2)CCC1 do in these assays?
FBW7 activator: 0; MITF inh: 3; GPR151 ag: 5.6*; TEAD-YAP block: 9; GPR151 conf act: -1; GPR119 counter: 6
